Experimental data reported in the supplement of paper PMC6555819.

These sequences were tested on RARb:RXRa (NR concentration 270 nM, RXRa partner concentration 90 nM) (assay: PBM binding z-score (relative to random genomic background probes); higher = stronger binding; sequences stand for … in GC…GCGATTGACAGCGTAGAATGAAGG).
Outline: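 Random background probes are the reference for binding z-scores. These scores derive from regression-normalized fluorescence on custom Agilent 4×180K protein-binding microarrays incubated 1 h with ligand-free nuclear receptor dimers. Binding was detected with antibodies against each partner (one per run).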
Sequence CCAGACAGGTGAGAAGGGAACTCAGCCTCGATTA has a PBM binding z-score of 0.228.
ACTCGGAGGACAAAGGTCTGAGCTACGCCAGTGA gave a PBM binding z-score of 1.3.
With ACCTCTAGGTAACCAAGTTCAGTGAATGCCGAAC the PBM binding z-score was 0.936.
Sequence AATACAGGGTCATCGTAGGCCGGAGTACGCACAG has a PBM binding z-score of 4.17.
In the case of CCACCAAGGTGAACAAGGTCGTTGATTACTATTC, the PBM binding z-score was 2.37.
With CCGAGTAGGTTATGGCGCATTCAGGCAACGGTGA the PBM binding z-score was 0.551.
ACTTACGGGTCAACGAGGGTATAGCACGCGTATA gave a PBM binding z-score of 4.05.
CGTCCAAGGTCAGAGAGGTCAGTCAATGCCGAGT gave a PBM binding z-score of 5.12.
Work on CAAACTAGGTCAAGAGGTTAAAGTCCGCTTCCCG yielded a PBM binding z-score of 4.47.
Work on TCTAGCAGGCCAGAGAGTCACTCAAGAGGTACGG yielded a PBM binding z-score of -0.0563.
Sequence TCTTTTAGATCAAAGGTTAAGAAAGCCGAAGCCT has a PBM binding z-score of 2.07.
CAAACTTGGTCAAGGTCAAAGTCGGTTTGTGCCA was tested, and the PBM binding z-score was 4.12.
With GCGACTGTGGCATCAGCAGGTTACCATAACTTAA the PBM binding z-score was 0.00959.
ATCGAAAGGTCGAGGAGAGTATAGAGAAAGGGAA was tested, and the PBM binding z-score was 3.9.
With CATACAGGGTCAGCTAGGCCACAGTAGGGACGGC the PBM binding z-score was 4.17.
Work on TCATATAGGAAAATGCTAGGTGAAAGTCCGATCT yielded a PBM binding z-score of 0.176.
Sequence CCTCGGAGGACAGAACGTCAGAGCTGTCCGCTTT has a PBM binding z-score of 0.103.
For CCGACTGGGGCATAAGGTTACCATGAGCCAGCCC, the PBM binding z-score was 1.55.
In the case of TCTTGTAGATCAAGCAGGTTTAGAAAGCCTGAGT, the PBM binding z-score was -0.191.
With GGAACGAGGGCAAGTTGATGGCAGAGTTTGATGG the PBM binding z-score was 2.47.
For CCTCGGAGGACAACAGGTGGTCAGAGCTGCCAGA, the PBM binding z-score was 1.04.
TCGAGTAGGTTCCCAATGGGGCATTCAGCTTTCT showed a PBM binding z-score of -0.327.
Sequence TCGAATAGGTTAGTCGGGGCATTCAGCCAACATA has a PBM binding z-score of 1.06.
TCGAGTAGGTTACCAATGGGGTATTCAGCTTTCT was tested, and the PBM binding z-score was 0.76.
With CAAACTAGTTCAAGGTCAAAGTCGGTTTGTGCCA the PBM binding z-score was 4.34.
For CGAACTAGGTCATCCAGGACAGCGAATACATTGA, the PBM binding z-score was 3.81.
In the case of ATACCAAAGTGATCGTGAGGTCGTTGATACTAAC, the PBM binding z-score was 0.514.
With ACCTCTAGGTAAGACTCAGTTCAGTGAAGAACGC the PBM binding z-score was -0.0918.
For TCATATAGGTAAAATGTGAAAGTCGGTGTGGTAA, the PBM binding z-score was 0.176.
In the case of CCGACTGGGGCAGAAAGGTTACCATCCCATCCGG, the PBM binding z-score was 1.89.
For TGGAGTAGGTTAGGGGCATTCAGAATGGCGTCGA, the PBM binding z-score was 1.6.
CCTACTGGGCCAAAGTCATTGATCAGTCAAAGCA showed a PBM binding z-score of 0.121.
In the case of ATTCGGAGGACAAAGGTCAGAGCTACGCCAGTGA, the PBM binding z-score was 4.39.
For ATACCAAGGTGATCGTGAGGTCGTTGAGACTAAC, the PBM binding z-score was 1.39.
GCTAGCAGGCCAGTTGGGTCACTCAATGACGGGC showed a PBM binding z-score of 1.27.
With CCTACTGGGCCCAAAAGGTCATTGATGCCGATAA the PBM binding z-score was 3.93.
Work on AGAACGAGGGCACGATGAGTTGATAGCAGAGTAG yielded a PBM binding z-score of 2.32.
TCATATAAGTAATACAGGTGAAAGTCGGCATCTA gave a PBM binding z-score of 0.567.
For ATCGAAATGTCGACGAGGTGAGTATACACCGTTT, the PBM binding z-score was 0.403.
In the case of TCTCGGAGGACACGAAAGGTCAGAGCTCGACATC, the PBM binding z-score was 4.14.
